Measured values taken from the supplement of paper PMC12282887.
± gives the standard deviation of the averaged measurements.

Key:
Assay in all cases: promoter activity interaction Z-score (Lux/OD deviation from empty-vector control); higher = stronger promoter induction by the compound
[1] = system: E. coli BW25113 acrABp lux reporter
Outline: (§1)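 E. coli BW25113 (wild type or marA, soxS or rob deletion) carrying low-copy luxCDABE promoter reporters grew in 40 µl LB Lennox in 384-well plates at 37°C. Each compound was tested at four 1:2 dilutions in biological duplicates. OD600 and luminescence were read every 30 min for 12 h. Areas were taken over 0–8 h (wild type) or 1–9 h (mutants), and wells below 10% of median growth area were removed. The score is the Z-transformed residual of growth-normalised luminescence fitted against the empty-vector control.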

[2] = system: E. coli BW25113 micFp lux reporter
Outline: as §1

[3] = system: E. coli BW25113 ompFp lux reporter
Outline: as §1

[4] = system: E. coli BW25113 robp lux reporter
Outline: as §1

[5] = system: E. coli BW25113 soxSp lux reporter
Outline: as §1

[6] = system: E. coli BW25113 tolCp lux reporter
Outline: as §1

[7] = 18.9 µg/ml, genetic background: wild type
[8] = 18.9 µg/ml, genetic background: ΔmarA
[9] = 18.9 µg/ml, genetic background: Δrob
[10] = 18.9 µg/ml, genetic background: ΔsoxS
[11] = 37.8 µg/ml, genetic background: wild type
[12] = 37.8 µg/ml, genetic background: ΔmarA
[13] = 37.8 µg/ml, genetic background: Δrob
[14] = 37.8 µg/ml, genetic background: ΔsoxS
[15] = 75.6 µg/ml, genetic background: wild type
[16] = 75.6 µg/ml, genetic background: ΔmarA
[17] = 75.6 µg/ml, genetic background: Δrob
[18] = 75.6 µg/ml, genetic background: ΔsoxS
[19] = 151.1 µg/ml, genetic background: wild type
[20] = 151.1 µg/ml, genetic background: ΔmarA
[21] = 151.1 µg/ml, genetic background: Δrob
[22] = 151.1 µg/ml, genetic background: ΔsoxS

SMILES: O=c1c(O)c(-c2ccc(O)c(O)c2)oc2cc(O)cc(O)c12 [Quercetin]
- promoter activity interaction Z-score [1, 7]: 0.0407 ± 0.033
- promoter activity interaction Z-score [1, 8]: 0.285 ± 0.58
- promoter activity interaction Z-score [1, 9]: 0.143 ± 0.3
- promoter activity interaction Z-score [1, 10]: -0.34 ± 0.38
- promoter activity interaction Z-score [1, 11]: -0.233 ± 0.072
- promoter activity interaction Z-score [1, 12]: -0.0432 ± 0.69
- promoter activity interaction Z-score [1, 13]: 0.164 ± 0.29
- promoter activity interaction Z-score [1, 14]: -0.184 ± 0.31
- promoter activity interaction Z-score [1, 15]: 0.12 ± 0.43
- promoter activity interaction Z-score [1, 16]: -0.0185 ± 1.1
- promoter activity interaction Z-score [1, 17]: 0.926 ± 1.1
- promoter activity interaction Z-score [1, 18]: -0.604 ± 0.62
- promoter activity interaction Z-score [1, 19]: -0.353 ± 0.089
- promoter activity interaction Z-score [1, 20]: 0.59 ± 0.8
- promoter activity interaction Z-score [1, 21]: -0.142 ± 0.23
- promoter activity interaction Z-score [1, 22]: -0.9 ± 0.8
- promoter activity interaction Z-score [2, 7]: -0.288 ± 0.045
- promoter activity interaction Z-score [2, 8]: -0.0462 ± 0.033
- promoter activity interaction Z-score [2, 9]: -0.011 ± 0.074
- promoter activity interaction Z-score [2, 10]: -0.324 ± 0.11
- promoter activity interaction Z-score [2, 11]: -0.188 ± 0.12
- promoter activity interaction Z-score [2, 12]: 0.0255 ± 0.15
- promoter activity interaction Z-score [2, 13]: -0.0437 ± 0.18
- promoter activity interaction Z-score [2, 14]: 0.101 ± 0.056
- promoter activity interaction Z-score [2, 15]: -0.0961 ± 0.062
- promoter activity interaction Z-score [2, 16]: 0.0844 ± 0.079
- promoter activity interaction Z-score [2, 17]: -0.0403 ± 0.11
- promoter activity interaction Z-score [2, 18]: -0.101 ± 0.085
- promoter activity interaction Z-score [2, 19]: 0.0699 ± 0.42
- promoter activity interaction Z-score [2, 20]: 0.224 ± 0.17
- promoter activity interaction Z-score [2, 21]: 0.00151 ± 0.41
- promoter activity interaction Z-score [2, 22]: -0.0142 ± 0.042
- promoter activity interaction Z-score [3, 7]: 0.228 ± 0.3
- promoter activity interaction Z-score [3, 8]: -0.0494 ± 0.2
- promoter activity interaction Z-score [3, 9]: -0.0408 ± 0.12
- promoter activity interaction Z-score [3, 10]: -0.358 ± 0.37
- promoter activity interaction Z-score [3, 11]: 5.13 ± 7
- promoter activity interaction Z-score [3, 12]: 0.88 ± 1.6
- promoter activity interaction Z-score [3, 13]: 1.304 ± 0.013
- promoter activity interaction Z-score [3, 14]: 0.531 ± 0.91
- promoter activity interaction Z-score [3, 15]: 0.467 ± 1.2
- promoter activity interaction Z-score [3, 16]: 0.186 ± 0.5
- promoter activity interaction Z-score [3, 17]: 0.616 ± 1.3
- promoter activity interaction Z-score [3, 18]: -0.383 ± 0.54
- promoter activity interaction Z-score [3, 19]: 0.00251 ± 0.91
- promoter activity interaction Z-score [3, 20]: 0.373 ± 2.1
- promoter activity interaction Z-score [3, 21]: 1.79 ± 0.024
- promoter activity interaction Z-score [3, 22]: -0.395 ± 0.84
- promoter activity interaction Z-score [4, 7]: 0.802 ± 0.18
- promoter activity interaction Z-score [4, 8]: 0.257 ± 0.52
- promoter activity interaction Z-score [4, 9]: 0.102 ± 0.22
- promoter activity interaction Z-score [4, 10]: 0.13 ± 0.66
- promoter activity interaction Z-score [4, 11]: 0.9459 ± 0.004
- promoter activity interaction Z-score [4, 12]: 0.813 ± 0.4
- promoter activity interaction Z-score [4, 13]: 0.818 ± 0.073
- promoter activity interaction Z-score [4, 14]: 1.68 ± 0.85
- promoter activity interaction Z-score [4, 15]: 0.907 ± 0.8
- promoter activity interaction Z-score [4, 16]: 0.794 ± 0.53
- promoter activity interaction Z-score [4, 17]: 0.226 ± 0.59
- promoter activity interaction Z-score [4, 18]: -0.114 ± 0.062
- promoter activity interaction Z-score [4, 19]: 0.549 ± 0.61
- promoter activity interaction Z-score [4, 20]: 0.417 ± 0.21
- promoter activity interaction Z-score [4, 21]: 0.359 ± 0.075
- promoter activity interaction Z-score [4, 22]: 0.712 ± 1.1
- promoter activity interaction Z-score [5, 7]: -0.413 ± 0.13
- promoter activity interaction Z-score [5, 8]: -0.385 ± 0.18
- promoter activity interaction Z-score [5, 9]: -0.267 ± 0.1
- promoter activity interaction Z-score [5, 10]: -0.281 ± 0.57
- promoter activity interaction Z-score [5, 11]: -0.368 ± 0.13
- promoter activity interaction Z-score [5, 12]: -0.526 ± 0.069
- promoter activity interaction Z-score [5, 13]: -0.179 ± 0.028
- promoter activity interaction Z-score [5, 14]: -0.0207 ± 0.51
- promoter activity interaction Z-score [5, 15]: -0.595 ± 0.016
- promoter activity interaction Z-score [5, 16]: -0.528 ± 0.057
- promoter activity interaction Z-score [5, 17]: -0.375 ± 0.034
- promoter activity interaction Z-score [5, 18]: -0.161 ± 0.89
- promoter activity interaction Z-score [5, 19]: -0.715 ± 0.13
- promoter activity interaction Z-score [5, 20]: -0.513 ± 0.048
- promoter activity interaction Z-score [5, 21]: -0.414 ± 0.054
- promoter activity interaction Z-score [5, 22]: -0.567 ± 1
- promoter activity interaction Z-score [6, 7]: -0.038 ± 0.65
- promoter activity interaction Z-score [6, 8]: -0.0776 ± 0.32
- promoter activity interaction Z-score [6, 9]: -0.506 ± 0.62
- promoter activity interaction Z-score [6, 10]: -0.651 ± 0.26
- promoter activity interaction Z-score [6, 11]: 0.105 ± 0.049
- promoter activity interaction Z-score [6, 12]: 0.271 ± 0.14
- promoter activity interaction Z-score [6, 13]: 0.0838 ± 0.44
- promoter activity interaction Z-score [6, 14]: 0.0451 ± 1.2
- promoter activity interaction Z-score [6, 15]: 0.492 ± 0.9
- promoter activity interaction Z-score [6, 16]: 0.253 ± 0.53
- promoter activity interaction Z-score [6, 17]: 0.773 ± 0.82
- promoter activity interaction Z-score [6, 18]: -0.519 ± 0.18
- promoter activity interaction Z-score [6, 19]: 0.00965 ± 1
- promoter activity interaction Z-score [6, 20]: 0.125 ± 0.38
- promoter activity interaction Z-score [6, 21]: 0.962 ± 1.8
- promoter activity interaction Z-score [6, 22]: -0.462 ± 0.4
